Screening results from PubChem.
Most compounds without a hit are left out; they make up all but 12% or so of the library.
JMJD2A Tudor inh – JMJD2A Tudor domain (human) inhibition. actives 4.4% (n = 390,000). Potency, µM (doses to about 114 µM), for inactives: at the top dose activity change, negative = inhibition, hits mostly inhibitors. AlphaScreen JMJD2A-Tudor / H3K4me3 peptide binding. AID 504339; note: potency is the fitted concentration of half-maximal effect; % is set by controls: 0 for no effect and ±100 for the full control effect; nearly all actives have a fitted effect of over 50% in size
PLK1 PBD inh – inhibitors of human PLK1 polo-box domain binding; P53350; Plk1 PBD binding of FITC phosphopeptide, fluorescence polarization; Potency, µM, for the others: max response, negative = inhibition, actives largely listed as inhibitors; actives 2.8% (n = 360,000); AID 720504; note: potency is the fitted concentration of half-maximal effect; series mostly up to about 57 µM; % is set by controls: 0 for no effect and ±100 for the full control effect; nearly all actives have a fitted effect of over 65% in size
G9a inh – G9a (human) methyltransferase inhibition | actives 8.8% (n = 350,000) | G9a H3K9 monomethylation, AlphaScreen, 2 h | Potency, µM (series often up to 102 µM), without a hit: at the highest dose activity, negative = inhibition, actives largely listed as inhibitors | Q96KQ7; note: potency is the fitted concentration of half-maximal effect; % is set by controls: 0 for no effect and ±100 for the full control effect; nearly all actives have a fitted effect of over 75% in size
Target sequence (Q96KQ7 913-1193 limits assumed): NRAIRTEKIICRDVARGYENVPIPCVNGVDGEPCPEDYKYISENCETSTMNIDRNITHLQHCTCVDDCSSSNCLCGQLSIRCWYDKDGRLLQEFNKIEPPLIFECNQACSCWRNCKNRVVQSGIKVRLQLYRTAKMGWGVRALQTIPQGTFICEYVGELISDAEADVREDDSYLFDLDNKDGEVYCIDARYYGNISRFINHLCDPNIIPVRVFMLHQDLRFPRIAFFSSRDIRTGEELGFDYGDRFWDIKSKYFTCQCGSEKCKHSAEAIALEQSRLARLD
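AlphaScreen read-out: biotin-H3K9 peptide (500 nM) methylation by 20 nM enzyme with 20 uM SAM, 2 h at room temperature after 15 min compound preincubation; anti-monomethyl H3K9 antibody plus donor/acceptor beads, 10 min dark.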
HP1b binding inh – blocks HP1-beta chromodomain binding to methylated histone tails | P83916 | AlphaScreen HP1-beta / biotin-H3K9me3 peptide binding | Potency, µM (doses to about 114 µM), for the others: at the top dose activity change, negative = inhibition, actives largely listed as inhibitors | actives 0.56% (n = 390,000) | AID 540317; note: potency is the fitted concentration of half-maximal effect; nearly all actives have a fitted effect of over 70% in size
Target sequence (P83916 whole entry, looked up): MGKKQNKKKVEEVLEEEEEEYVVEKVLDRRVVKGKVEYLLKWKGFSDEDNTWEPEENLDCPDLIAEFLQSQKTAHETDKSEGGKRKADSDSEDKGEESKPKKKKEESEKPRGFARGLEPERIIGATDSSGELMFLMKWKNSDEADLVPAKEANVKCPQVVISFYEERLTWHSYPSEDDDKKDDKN
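AlphaScreen: HP1-beta (50 nM) preformed 30 min with biotin-H3(1-18)K9me3 peptide (50 nM) in PBS pH 7.4, 0.01% Tween-20. Compound added for 30 min at RT, then streptavidin donor/nickel chelate acceptor beads (10 ug/mL) for 30 min.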
BAZ2B block – inhibitors of human BAZ2B bromodomain. Q9UIF8. AlphaScreen BAZ2B-H3K14Ac peptide displacement. Potency, µM (highest dose often 114 µM), without a hit: at the highest dose activity change, negative = inhibition, actives largely listed as inhibitors. actives 4.4% (n = 360,000). AID 504333; note: potency is the fitted concentration of half-maximal effect; % is set by controls: 0 for no effect and ±100 for the full control effect; nearly all actives have a fitted effect of over 60% in size
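Multi-concentration screen (max 110 uM) measuring displacement of acetylated histone H3 peptide from BAZ2B by AlphaScreen, using 50 nM protein, 50 nM peptide and 10 ug/mL streptavidin donor plus Ni-chelate acceptor beads.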
PI5P4K alpha inh – inhibitors of human PI5P4K alpha; P48426; PI5P4Kalpha enzyme, ADP-Glo luminescence, 60 min; active compounds read low; max response, %; actives 1.2% (n = 330,000); active = max response of -50% or lower; inconclusive = between -30% and -50%; inactive = -30% or higher; note: value at the top dose of about 77 µM; % is set by controls: 0 for no effect and ±100 for the full control effect
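Single end-point luminescence (ADP-Glo) quantified ADP from PI5P4Kalpha turnover; ATP 5 microM final, 1 h at RT, 0.1% CHAPS and 0.28 mM EGTA in HEPES pH 7.4.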
Starred values were filed as active, the others as inactive; u = inconclusive; x = not tested or not shown; [ ] = remark or other dose. Unless noted, calls come from the whole dose curve; as a rule, active = well fitted curve in the direction sought with a large enough effect; inconclusive = small, poorly fitted or top-dose-only effect, or another doubt; inactive = no such curve, though single readings can be large; an effect the other way counts as inactive or inconclusive.

SMILES	JMJD2A Tudor inh	PLK1 PBD inh	G9a inh	HP1b binding inh	BAZ2B block	PI5P4K alpha inh
CCn1c(=O)n(CC)c2cc(N3CCCC3)c(NC(=O)c3c(F)cccc3F)cc21	7%	-10%	u	20%	u	4
Clc1ccc(C2=Nn3c(Cn4nnc5ccccc54)nnc3SC2)cc1	79µM*	8.4µM*	x	u	u	-20
COc1cc(/C=C2\SC(=O)N(Cc3ccc(F)cc3)C2=O)cc([N+](=O)[O-])c1O	28µM*	27µM*	x	16µM*	8.9µM*	u
Cc1nn(C)c(C)c1C1Nc2ccccc2C(=O)N1O (stereo unspecified)	-13%[57.1 µM]	-26%	13µM*	50%	-19%	11
COc1ccc(NC(=O)c2cc(-c3ccco3)nc3ccccc23)cc1	u	-9%	x	-6%	x	u
COC(=O)c1c(NC(=O)C(C)C)sc(C(=O)N2CCOCC2)c1C	-9%	u	45µM*	-21%	5%	-7
c1ccc2c(c1)CCN(C1=Nc3cccc4cccc1c34)C2	u	-13%	u	u	32µM*	4
COCCN(C(=O)CSc1nnc(-c2ccc(C)cc2)n1N)c1c(N)n(Cc2ccccc2)c(=O)[nH]c1=O	-14%	0%	x	19%	-10%	0
COc1ccc(N2CCN(C(c3cccs3)C(C)NC(=O)C(=O)N3CCOCC3)CC2)cc1 (stereo unspecified)	-7%	-3%	u	12%	5%	-2
O=C(N/C=C/c1ccccc1)Nc1ccc(Cl)cc1	-19%	-13%	-39%[59 µM]	15%	-2%	-7
CCOc1ccc(Nc2nc(N)nc(CN(C)C3CCCCC3)n2)cc1	20µM*	5%	11%	32%	28µM*	8
CC(=O)N1c2ccccc2CC1C(=O)N1CCN(c2cccc(Cl)c2)CC1 (stereo unspecified)	-3%	x	7%[12.7 µM]	31%	-13%	x
CCN(CC)C(=O)Cn1cnc2c1c(=O)n(C)c(=O)n2C	-5%	-3%	56µM*	15%	-2%	0
CCn1nc(NC(=O)Cc2ccc(OC)cc2)c2cc3cccc(C)c3nc21	-2%	-6%	6%	4%	3%	3
O=C(O)C1CCC(=O)N1C1c2ccccc2Oc2ccccc21 (stereo unspecified)	-13%	-4%	-9%	35%	-5%	-1
COc1ccc(C2Nc3ccccc3C(=O)N2Cc2ccccc2)cc1OCc1ccc(NC(C)=O)cc1 (stereo unspecified)	-25%	x	x	x	x	x
CC1=C(C(=O)Nc2ccccc2)C(c2cccc(Cl)c2)n2nc(SCC(=O)c3ccc(C)cc3)nc2N1 (stereo unspecified)	-18%	x	4%[59 µM]	-5%	1%	x
COc1ccc(NC(=S)N(CCCN2CCOCC2)Cc2cn(C)c3ccccc23)cc1OC	-27%	u	50µM*	-3%	u	2
COc1ccc(C2=Nc3cccc4cccc(c34)N2)cc1	-27%	-25%	u	-4%	-37%	x
COc1ccc(N2CCN(C(=O)C3CCN(S(=O)(=O)c4cccs4)CC3)CC2)cc1	u	17µM*	u	u	-18%	-29
O=C(Nc1ccc(S(=O)(=O)Nc2nccs2)cc1)C1=NN(c2ccccc2)C(=O)CC1	-18%	-10%	45µM*	19%	-8%	u
N#Cc1nc(COc2ccccc2)oc1N1CCCCC1	u	-9%	u	u	u	0
COCCNCCOc1ccc(C)cc1[N+](=O)[O-]	25µM*	-8%	-41%	u	u	0
CC(=O)Oc1ccc(C(=O)Nc2cccnc2)cc1	-5%	6%	4%	20%	7%	-9
COc1ccc2nc(N3CCCC3)c(C#N)cc2c1	63%	17µM*	118%	142%	85%	x
SMILES	JMJD2A Tudor inh	PLK1 PBD inh	G9a inh	HP1b binding inh	BAZ2B block	PI5P4K alpha inh
Cc1ccc(CNC(=O)C2CCCN(c3ncnc4onc(-c5ccc(F)cc5)c34)C2)cc1 (stereo unspecified)	4%	x	-25%[59 µM]	26%	10%[57.1 µM]	x
O=C(O)CN1C(=O)/C(=C/c2ccc(N3CCCCC3)o2)SC1=S	u	-6%	25µM*	u	35µM*	u
O=S(=O)(Nc1ccccc1O)c1cccc2cccnc12	4%	-17%	u	39%	-31%	0
Cc1ccc(C(=O)O)cc1NC(=O)CSc1nnc(-c2ccccc2F)n1C1CCCCC1	-8%	-3%	x	52%	x	-4
O=[N+]([O-])c1ccc(N2CCN(CCO)CC2)cc1Sc1ccccn1	-5%	-7%	-5%	1%	-19%	0
O=C(O)C1CCC2CCCC21 (stereo unspecified)	x	4%	x	x	x	0
COc1cccc(-c2sc3ccccc3c2-c2ccc(OCCN3CCCCC3)cc2)c1	u	0%	x	-11%	x	5
O=C(Nc1nc(-c2ccco2)c(-c2ccco2)s1)C1CCC1	40µM*	-23%	u	50µM*	32µM*	u
CCOc1cc(CNCc2ccccn2)cc(Cl)c1OCC	56µM*	-8%	x	19%	50µM*	3
CC(C)c1cc(O)c(-c2ccccc2)c(=O)n1-c1ccc(Cl)cc1	-10%	-16%	8%[59 µM]	1%	1%	-1
CCc1nnc(SCC(=O)Nc2ccc(C(C)=O)cc2)nc1CC	-16%	-16%	-6%[12.7 µM]	-1%	56µM*	-13
c1ccc(C(c2ccccc2)N2CCN(C(c3ccccn3)c3nnnn3C3CCCC3)CC2)cc1 (stereo unspecified)	-20%	-12%	10%	16%	1%	-5
CCCCCCCC(=O)OC(CN1CCCCC1)CN1CCCC1=O (stereo unspecified)	-3%	-12%	11µM*	9%	0%	x
CC(C)(C(=O)N1CCC1(C)C(=O)Nc1ccccc1Br)c1ccccc1 (stereo unspecified)	x	2%	x	x	x	15
CN(C)CCNC(=O)c1ccccc1-c1ccccc1	-5%	-4%	16%[59 µM]	17%	-6%	0
O=C(O)c1ccc(N=Cc2c(O)ccc3ccccc23)cc1	u	-16%	1.1µM*	15%	-5%	5
COc1nccnc1NS(=O)(=O)c1ccc(NC(=S)NC(=O)c2ccc(F)cc2)cc1	-29%	-10%	u	-12%	-39%	-7
O=C(O)c1ccc(C(=O)Nc2cccc3cccnc23)cc1	u	x	x	-15%	x	x
